Rv3671c inh: Rv3671c serine protease inhibitors, primary screen, biochemical, fluorescence polarization, M. tuberculosis H37Rv | P9WHR9 | inhibition, % at 5.96 µM | actives 0.048% (n = 320,000);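 note: extracellular domain of Rv3671c used as enzyme; 0% = enzyme with DMSO and 100% = no enzyme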
TcdB inh: TcdB glycohydrolase inhibitors, primary screen, biochemical, single point, plate reader. Toxin B (Clostridioides difficile), P18177. TcdB glycohydrolase enzymatic assay. inhibition, % at 9.99 µM. actives 0.24% (n = 350,000). AID 652162, 2013; in the data active = inhibition above about 10%
FadD28 FP inh: inhibitors of FadD28 bisubstrate probe binding, primary screen, biochemical, fluorescence polarization, single point. inhibition, % at 12.5 µM. actives 0.22% (n = 360,000). Mycobacterium tuberculosis FadD28 fatty-acid-AMP ligase; in the data active = inhibition above about 8.5%, passing the limit was not always enough
Mtb UGM inh: M. tuberculosis UGM enzyme inhibitors, primary screen, biochemical, fluorescence polarization, single point. inhibition, % at 10 µM. actives 0.06% (n = 320,000). purified UGM, fluorescence polarization probe displacement. UDP-galactopyranose mutase (Mycobacterium tuberculosis (strain ATCC 25618 / H37Rv)), …; in the data active = inhibition above about 10%, passing the limit was not always enough
Target sequence (P9WIQ1 whole entry, looked up): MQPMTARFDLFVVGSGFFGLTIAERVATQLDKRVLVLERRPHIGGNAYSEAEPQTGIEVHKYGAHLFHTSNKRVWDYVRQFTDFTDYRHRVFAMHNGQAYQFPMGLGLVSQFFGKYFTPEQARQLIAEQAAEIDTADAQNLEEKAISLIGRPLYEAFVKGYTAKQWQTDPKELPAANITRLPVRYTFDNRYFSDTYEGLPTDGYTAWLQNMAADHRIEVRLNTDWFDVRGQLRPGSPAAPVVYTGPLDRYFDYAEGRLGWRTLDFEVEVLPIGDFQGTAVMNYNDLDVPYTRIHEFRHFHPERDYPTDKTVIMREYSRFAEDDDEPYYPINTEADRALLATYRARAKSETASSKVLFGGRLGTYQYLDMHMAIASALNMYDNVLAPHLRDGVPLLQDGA
RecA intein inh: Mtb RecA intein splicing inhibitors, primary screen, biochemical, fluorescence, HTS; actives 0.75% (n = 290,000); Protein RecA (Mycobacterium tuberculosis (strain ATCC 25618 / H37Rv)), P9WHJ3; cell-free RecA intein splicing; AID 2221, 2009; inhibition, % (no concentration beside the values); in the data active = inhibition above about 30%;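 note: 0% = vehicle wells and 100% = reference inhibitor control wells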
Mtb BioA inh: M. tuberculosis BioA enzyme inhibitors, primary screen, biochemical, plate reader, single point, HTS; purified M. tuberculosis BioA enzyme; 7,8-diaminopelargonic acid synthase BioA (Mycobacterium tuberculosis); actives 0.096% (n = 360,000); inhibition, % at 9.99 µM; in the data active = inhibition above about 40%
GFP chromo cs: counter-screen: blocks GFP chromophore formation, dose response, counter-screen, biochemical, fluorescence, homogeneous; EC50, µM; actives 83% (n = 2,100); cell-free GFP chromophore formation; shares compounds with RecA intein inh; call rule not given here
Rv3671c cf: Rv3671c serine protease inhibitors, retest, confirmation, biochemical, fluorescence polarization, M. tuberculosis H37Rv | shares compounds with Rv3671c inh | inhibition, % at 5.96 µM | actives 40% (n = 140)
* hit, by the source's call. Hits are enriched below; roughly 0.9% of the tested compounds scored in any of these assays. Cut-off read from the data, not from the text of the source, unless noted: active = inhibition above about 38%; inactive = the rest.

For C[C@@H]1CCCCO[C@@H](CN(C)CC2CCCCC2)[C@@H](C)CN([C@@H](C)CO)C(=O)c2cc(NS(=O)(=O)c3ccccc3)ccc2O1 the results were TcdB inh -5 and Mtb BioA inh 1.
For CC(=O)c1sc2ccccc2c1OC(=O)c1ccco1 the results were Rv3671c inh 61*, FadD28 FP inh -3, Mtb UGM inh 0, RecA intein inh 12, Mtb BioA inh 1 and Rv3671c cf 56*.
`C[C@@H]1CN([C@@H](C)CO)C(=O)Cc2cc(NC(=O)Nc3ccc4c(c3)OCO4)ccc2O[C@@H]1CN(C)Cc1ccccc1` gave TcdB inh 0 and Mtb BioA inh -1.
`CC(=O)c1c(C)nc(-c2ccc(Cl)cc2)nc1N=CN(C)C` gave Rv3671c inh -19, FadD28 FP inh -1, Mtb UGM inh 1, RecA intein inh -4 and GFP chromo cs >38.
Screening Cc1nc2[nH]c(=S)[nH]c(=O)c2nc1C returned TcdB inh 2, FadD28 FP inh -4 and Mtb BioA inh -1.
CCC(=O)Nc1cccc(-c2cnc3ccccc3n2)c1 was read as Rv3671c inh 0, FadD28 FP inh -3, Mtb UGM inh 3, RecA intein inh -1 and Mtb BioA inh -1.
O=C(C[C@@H]1CC[C@H]2[C@@H](COC[C@H](O)CN2Cc2nccs2)O1)NCc1ccccc1 was read as TcdB inh 0 and Mtb BioA inh -1.
`CCCCCC(O)CCCC(=O)O` (stereo not given) gave TcdB inh 1, FadD28 FP inh 0 and Mtb BioA inh 0.
Screening CCc1cc(C(=O)c2ccc(OC)cc2)c(N)s1 returned Rv3671c inh 6, TcdB inh 2, FadD28 FP inh 1, Mtb UGM inh 1, RecA intein inh 1 and Mtb BioA inh 4.
CCCCCCCCCCCCCCCC[N+](C)(C)C was read as Rv3671c inh 10, TcdB inh 2, FadD28 FP inh 24*, Mtb UGM inh -3, RecA intein inh 36*, Mtb BioA inh 20 and GFP chromo cs 23*.
For CCOC(=O)CSCCOc1ccc(C=C2C(=O)NC(=O)NC2=O)cc1OC the results were Rv3671c inh -39, TcdB inh 0, FadD28 FP inh -3, Mtb UGM inh -4, RecA intein inh 73*, Mtb BioA inh 0 and GFP chromo cs >38.
O=C1NCCCC2c3c(cc(Br)c(O)c3Br)OC12N1CCCCC1 (stereo not given) was read as Rv3671c inh 4, FadD28 FP inh -1, Mtb UGM inh -3, RecA intein inh 38*, Mtb BioA inh 0 and GFP chromo cs 5.5*.
CCCC(=O)Nc1ccc2c(c1)OC[C@H](C)N(Cc1cccc(F)c1)C[C@H](C)[C@@H](OC)CN(C)C2=O was read as TcdB inh 0.
For Cc1[nH]c2ccccc2c1/C=N/Nc1nc2ccccc2[nH]1 the results were Rv3671c inh 59*, TcdB inh 3, FadD28 FP inh 0, Mtb UGM inh 2, RecA intein inh 34*, Mtb BioA inh 0, GFP chromo cs >38 and Rv3671c cf 41*.
Screening N#CCCN(CCC#N)C(=O)C1c2ccccc2Oc2ccccc21 returned Rv3671c inh 84*, TcdB inh 1, FadD28 FP inh 11*, Mtb UGM inh 73*, Mtb BioA inh -10 and Rv3671c cf -2.

Assay outcomes: PubChem BioAssay, several laboratories
